# Laboratory results as given in PubChem BioAssay AID1345085 (National Center for Advancing Translational Sciences (NCATS), 2018).
# Inconclusive results are not listed. Active and inactive are the calls of the source. Calls come from the whole dose curve; as a rule, active = well fitted cell-killing curve with a large enough effect; inconclusive = small, poorly fitted or top-dose-only effect, or effect the other way; inactive = no such curve, though single readings can be large or run the other way.
# Tested on: Jar
# Test: Confirmatory qHTS for gynecologic anti-cancer compounds from libraries of approved drugs and bioactive compounds; note: nearly all actives have a fitted effect of over 55% in size
# Conditions: gynecologic cancer cell panel viability, ATPlite luminescence, 48 h; series mostly up to 57.6 µM; activity change, negative = viability loss: at the top concentration
# Procedure, shortened: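 ATPlite luminescence read-out of cell viability; IC50 from 11-point 1:3 titrations, 57.5 uM to 0.977 nM, 48 h compound exposure at 37 C, 5% CO2. Cells seeded at 1,000/well 16 h before dosing.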
# % is set by controls: 0 for no effect and ±100 for the full control effect; potency is the fitted concentration of half-maximal effect.
Structure (SMILES),Potency,"activity change, negative = viability loss"
COc1cccc2c1C(=O)c1c(O)c3c(c(O)c1C2=O)C[C@@](O)(C(=O)CO)C[C@@H]3O[C@H]1C[C@H](N)[C@H](O)[C@H](C)O1,1.72 µM (active),
Cc1cc(C(=O)N2CCN(c3cccc(Cl)c3)CC2)n(-c2ccccc2)n1,1.72 µM (active),
CC[C@]1(O)C[C@H]2CN(CCc3c([nH]c4ccccc34)[C@@](C(=O)OC)(c3cc4c(cc3OC)N(C=O)[C@H]3[C@@](O)(C(=O)OC)[C@H](OC(C)=O)[C@]5(CC)C=CCN6CC[C@]43[C@@H]65)C2)C1,0.273 µM (active),
CN1CCN(c2ccc(OC(F)(F)F)c(Nc3ncc4c(n3)-c3c(c(C(N)=O)nn3CCO)CC4)c2)CC1,0.153 µM (active),
Nc1ccccc1NC(=O)c1ccc(CNc2nccc(-c3cccnc3)n2)cc1,1.93 µM (active),
CC(Oc1ccc2[nH]nc(/C=C/c3cnn(CCO)c3)c2c1)c1c(Cl)cncc1Cl (stereo unspecified),,-2.73% (inactive)
CN(C)C(CCOc1cccc2ccccc12)c1ccccc1 (stereo unspecified),,2.73% (inactive)
CCCCc1nc2cc(/C=C/C(=O)NO)ccc2n1CCN(CC)CC,1.22 µM (active),
CC1=C(CO)C(=O)O[C@@H]([C@@H](C)[C@H]2CC[C@H]3[C@@H]4C[C@H]5O[C@]56[C@@H](O)C=CC(=O)[C@]6(C)[C@H]4CC[C@]23C)C1,8.41 µM (active),
CNc1nccc(-c2cccnc2Oc2cc(C(=O)Nc3cccc(C(F)(F)F)c3)ccc2C)n1,19.3 µM (active),
Cc1cnc(Nc2ccc(CN3CCOCC3)cc2)nc1Nc1cccc(S(=O)(=O)NC(C)(C)C)c1,9.68 µM (active),
O=C(CCCCCCNC(=O)c1cnc(N(c2ccccc2)c2ccccc2)nc1)NO,8.63 µM (active),
Nc1ccn([C@@H]2O[C@H](CO)[C@@H](O)C2(F)F)c(=O)n1,,-22.8% (inactive)
NC(=O)c1ccc2nc(-c3ccc(Oc4ccc(Cl)cc4)cc3)[nH]c2c1,24.3 µM (active),
O=C(/C=C/c1cccc(S(=O)(=O)Nc2ccccc2)c1)NO,0.943 µM (active),
COc1cc(N2CCC(N3CCN(C)CC3)CC2)ccc1Nc1ncnc(Nc2ccccc2S(=O)(=O)C(C)C)n1,,9.46% (inactive)
CCN1CCN(Cc2ccc(-c3cc4c(NC(C)c5ccccc5)ncnc4[nH]3)cc2)CC1 (stereo unspecified),21.7 µM (active),
FC(F)(F)c1ccc(/C=C/c2nc(COc3ccc(CCCCn4ccnn4)cc3)co2)cc1,0.0172 µM (active),

Structure (SMILES),Potency,"activity change, negative = viability loss"
CCc1c2c(nc3ccc(O)cc13)-c1cc3c(c(=O)n1C2)COC(=O)[C@]3(O)CC,1.72 µM (active),
Cc1ccc(C(=O)N(CCCN)C(c2oc3cc(Cl)ccc3c(=O)c2Cc2ccccc2)C(C)C)cc1 (stereo unspecified),0.0137 µM (active),
COc1cc2c(cc1-c1c(C)noc1C)ncc1[nH]c(=O)n(C(C)c3ccccn3)c12 (stereo unspecified),27.3 µM (active),
N=C(N)c1ccc(OCCCCCOc2ccc(C(=N)N)cc2)cc1,5.44 µM (active),
C[C@@]1(C(=O)Nc2ccc(F)nc2)CCCN1c1nc(Nc2cc(C3CC3)[nH]n2)c2cccn2n1,8.63 µM (active),
Cc1cnc(Nc2ccc(OCCN3CCCC3)cc2)nc1Nc1cccc(S(=O)(=O)NC(C)(C)C)c1,17.2 µM (active),
Cc1cc(Nc2nc(N[C@@H](C)c3ncc(F)cn3)ncc2Cl)n[nH]1,,19.1% (inactive)
COc1cccc2c1C(=O)c1c(O)c3c(c(O)c1C2=O)C[C@@](O)(C(=O)CO)C[C@@H]3O[C@H]1C[C@H](N)[C@H](O[C@@H]2CCCCO2)[C@H](C)O1,13.7 µM (active),
CN(C)CC/C=C1\c2ccccc2COc2ccccc21,,-9.39% (inactive)
Cn1cnc2c(F)c(Nc3ccc(Br)cc3F)c(C(=O)NOCCO)cc21,,5.2% (inactive)
CO[C@@]12[C@H](COC(N)=O)C3=C(C(=O)C(C)=C(N)C3=O)N1C[C@@H]1N[C@@H]12,,44.4% (inactive)
C[C@@H](Oc1cc(-c2cnn(C3CCNCC3)c2)cnc1N)c1c(Cl)ccc(F)c1Cl,15.3 µM (active),
CCC1C(=O)N(C)c2cnc(Nc3ccc(C(=O)NC4CCN(C)CC4)cc3OC)nc2N1C1CCCC1 (stereo unspecified),0.0217 µM (active),
Cn1c(=O)c(F)c(Nc2ccc(I)cc2F)c2c(=O)n(CC(O)CO)cnc21 (stereo unspecified),,-7.62% (inactive)
CN1C2CCC1CC(OC(=O)[C@H](CO)c1ccccc1)C2 (stereo partly specified),,-0.748% (inactive)
CNC1CCC(N(Cc2cccc(-c3ccncc3)c2)C(=O)c2sc3ccccc3c2Cl)CC1 (stereo unspecified),34.3 µM (active),
Fc1cc(-c2cccc3ncc(-c4cnn(C5CCNCC5)c4)nc23)cc(F)c1CN1CCOCC1,34.3 µM (active),
CN1CCN(Cc2ccc(NC(=O)Nc3ccc(Oc4cc(NC(=O)C5CC5)ncn4)cc3)cc2C(F)(F)F)CC1,19.3 µM (active),
